# Results taken from PubChem BioAssay (NCATS).
# “And” between values parts separate entries of the source, which are not always exact repeats. Equal values may be shown once. Records with an inconclusive call do not appear. Entries that show only a call come without a potency. The source made the active and inactive calls. Unless noted, the call rests on the fitted dose curve; in most records, active means well fitted curve in the direction sought with a large enough effect; inconclusive means small, poorly fitted or top-dose-only effect, or another doubt; inactive means no such curve, though single readings can be large; an effect the other way counts as inactive or inconclusive.
# How the values were obtained:
# [1] = qHTS Assay for Lipid Storage Modulators (AID 1519; calls by dose curve); conditions: Drosophila S3 cells, BODIPY lipid droplet/cell ratio, laser cytometry, cells loaded with oleic acid
# Method in brief: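 Cells seeded at 5,000 per well were treated with compounds over a concentration series and loaded with oleic acid (400 uM, as added). Lipid droplet fluorescence (488 nm excitation, 500-530 nm channel) was read by laser-scanning cytometry and normalized to 20 uM Triacsin C.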
# [2] = target: DNA repair nuclease/redox regulator APEX1 (Homo sapiens) (UniProt P27695); test: qHTS Validation Assay for Inhibitors of the Human Apurinic/apyrimidinic Endonuclease 1 (APE1) (AID 1705;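 further: TAMRA fluorescence gain over two minutes as APE1 cuts a quenched THF abasic duplex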); conditions: purified APE1 endonuclease activity, fluorescence, titration; series mostly up to 57.1 µM
# Method in brief: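 Read-out: TAMRA fluorescence (525 nm ex, 598 nm em) from cleavage of a quenched THF abasic-site duplex, 50 nM final; activity taken as intensity change between third and first of three reads 60 s apart.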
# [3] = Counterscreen for APE1 Inhibitors: Fluorescent Dye Displacement Validation Assay (AID 1707); conditions: fluorescent dye displacement from DNA; series mostly up to 57.1 µM
# Method in brief: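 Signal: ThO fluorescence (ex 480 nm/em 540 nm) on binding 50 nM dsDNA; displacement by test compound reduces it. Conditions: 250 nM dye, 50 mM Tris-HCl pH7.5, 2 mM MgCl2, 50mM NaCl, 0.01% Tween-20.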
# [4] = target: Endonuclease 4 (Escherichia coli (strain K12)) (UniProt P0A6C1); test: Counterscreen for APE1 Inhibitors: qHTS Validation Assay for Inhibitors of Endonuclease IV (AID 1708); conditions: E. coli endonuclease IV, DNA cleavage fluorescence; series mostly up to 57.1 µM
# Method in brief: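 Incision of a double-stranded 50 nM TAMRA/BHQ-2 abasic substrate was followed kinetically (525/598 nm, reads every 60 s) after 15 min enzyme–compound preincubation with 2 nM EndoIV in pH 7.5 Tris buffer with MgCl2, DTT and Tween-20; concentration-response format.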
# [5] = qHTS for differential inhibitors of proliferation of Plasmodium falciparum line Dd2 (AID 1882); conditions: Potency: Plasmodium falciparum Dd2 proliferation inhibition; series mostly up to 28.7 µM; further: nearly all actives have a fitted effect of over 65% in size; further: potency means the concentration at half of the fitted maximal effect
# Method in brief: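 SYBR Green DNA fluorescence (ex 485, em 535 nm) after overnight lysis quantifies parasite growth; compound exposure lasted 72 h at 37 C on infected red cells at 2.5% hematocrit, 0.3% parasitemia (final). Artemisinin 0.29 uM and vehicle wells define normalization.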
# [6] = qHTS for differential inhibitors of proliferation of Plasmodium falciparum line W2 (AID 1883); conditions: Potency: Plasmodium falciparum W2 proliferation inhibition; series mostly up to 28.7 µM;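 further: parasites grown with compound for 72 h before lysis and staining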; further: potency means the concentration at half of the fitted maximal effect
# [7] = target: ATP-dependent DNA helicase Q1 (Homo sapiens) (UniProt P46063); test: qHTS Validation Assay for Inhibitors of RecQ-Like Dna Helicase 1 (RECQ1) (AID 2353); conditions: recombinant RECQ1 helicase DNA unwinding assay; series mostly up to 25.6 µM
# Method in brief: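 RECQ1T1 50 nM; forked duplex (20 bp + 30-nt ss tails) 200 nM, ATP 2 mM final; pH 8.0, 2 mM MgCl2, 2.5 ug/ml poly(dI-dC); 15 min compound preincubation; discontinuous kinetic read over 2 h at RT.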
# [8] = Cytometric Cell-Based qHTS for Inhibitors of the mTORC1 Signaling Pathway in MEF (Tsc2-/-, p53-/-) Cells (AID 2660); conditions: mTORC1 pathway cytometry; series mostly up to 38.3 µM;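 further: Tsc2 and p53 null MEFs carrying empty vector with compound for 24 h; percent of cells above a phospho-rpS6 to PI ratio cutoff in each well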
# Method in brief: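 Readout: Alexa-488 phospho-rpS6 (Ser235/236) intensity divided by PI intensity, thresholded against 7.5 nM rapamycin wells and reported as % positive cells. PI cell count served as the viability measure. Compound exposure was 24 hrs at 37 degree Celsius.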
# [9] = High Content Imaging Cell-Based qHTS for Inhibitors of the mTORC1 Signaling Pathway in MEF (Tsc2-/-, p53-/-) Cells (AID 2666); conditions: series mostly up to 38.3 µM;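 further: percent of cells scored positive for phospho-rpS6 Ser235/236 immunostaining by imaging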; further: potency means the concentration at half of the fitted maximal effect
# Method in brief: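 Tsc2-/-, p53-/- MEFs (empty-vector stable) grown in DMEM + 10% FBS were exposed to compounds for 24 hrs at 37 degree Celsius, fixed, and stained with Alexa-488 anti-phospho-rpS6 Ser235/236 plus Hoechst. Imaging gave the percentage of positive cells per well.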
# [10] = High Content Imaging Cell-Based qHTS for Inhibitors of the mTORC1 Signaling Pathway in MEF Cells (AID 2667); conditions: series mostly up to 38.3 µM;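 further: Tsc2-/- p53-/- MEFs stably re-expressing wild-type Tsc2 exposed 24 h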
# Method in brief: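 Tsc2-/-, p53-/- MEFs stably re-expressing WT Tsc2, grown in DMEM + 10% FBS, were treated with compounds for 24 hrs at 37 degree Celsius, fixed, and stained with Alexa-488 phospho-rpS6 Ser235/236 antibody plus Hoechst; results given as % positive cells.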
# [11] = Validation of Assay for Modulators of Lamin A Splicing (AID 1459; active means well fitted curve in the direction sought with a large enough effect in the signal ratio; the % refers to the signal ratio;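 further: cells exposed to compound for two days before reading; ratio rise marks activators and ratio drop marks inhibitors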); conditions: Lamin A splicing dual RFP/GFP fluorescence reporter; series mostly up to 9.22 µM
# Method in brief: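 Readout: ratio of GFP (500-530 nm) to RFP (575-640 nm) total object intensity by 488 nm laser-scanning cytometry after 48 hrs. Cells were HeLa S3 clones carrying lamin A-EGFP minigene plus DsRed2 viability reporter; vehicle 0.5% DMSO final.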
# [12] = qHTS for differential inhibitors of proliferation of Plasmodium falciparum line 7G8 (AID 1815); conditions: Plasmodium falciparum 7G8 proliferation inhibition; series mostly up to 28.7 µM;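 further: parasite growth measured after three days of incubation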; further: potency means the concentration at half of the fitted maximal effect
# [13] = qHTS for differential inhibitors of proliferation of Plasmodium falciparum line GB4 (AID 1816); conditions: Potency: Plasmodium falciparum GB4 proliferation inhibition; series mostly up to 28.7 µM;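 further: parasite growth measured after 72 h incubation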; further: potency means the concentration at half of the fitted maximal effect
# [14] = qHTS for differential inhibitors of proliferation of Plasmodium falciparum line 3D7 (AID 1876); further: potency means the concentration at half of the fitted maximal effect; conditions: P. falciparum 3D7 proliferation inhibition; series mostly up to 28.7 µM
# [15] = qHTS for differential inhibitors of proliferation of Plasmodium falciparum line D10 (AID 1877); conditions: series mostly up to 28.7 µM;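 further: parasites grown with compound for 72 h before DNA staining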; further: potency means the concentration at half of the fitted maximal effect
# [16] = qHTS for differential inhibitors of proliferation of Plasmodium falciparum line HB3 (AID 1886); conditions: Potency: Plasmodium falciparum HB3 proliferation inhibition; series mostly up to 28.7 µM;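 further: parasites grown with compound for 72 h before SYBR Green readout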; further: potency means the concentration at half of the fitted maximal effect
# [17] = target: RecQ-like DNA helicase BLM (Homo sapiens) (UniProt P54132); test: qHTS Validation Assay for Inhibitors of Bloom's syndrome helicase (BLM) (AID 2364); conditions: BLM helicase DNA unwinding, fluorescence, in vitro; series mostly up to 57.1 µM; further: potency means the concentration at half of the fitted maximal effect
# Method in brief: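 Forked 20-bp duplex substrate (200 nM, TAMRA/BHQ-2) plus 2 mM ATP added after 15 min compound preincubation with 50 nM enzyme, pH 8.0, poly(dI-dC) 2.5 ug/ml. Strand separation followed by fluorescence (525/598 nm) over 2 h, normalized to enzyme-free and DMSO controls.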
# [18] = target: Ferritin light chain (Equus caballus) (UniProt P02791); test: qHTS Validation Assay for Identification of Novel General Anesthetics (AID 2323); conditions: horse apoferritin, anesthetic-site fluorescent probe displacement; series mostly up to 76.9 µM
# Method in brief: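 10 uM horse-spleen apoferritin + 1-AMA (50% saturated, PBS); cpd pin-transferred, 10 min RT. Ex 380/Em 535 nm endpoint. Activity normalized between free 1-AMA and 1-AMA/apoferritin; 4-parameter Hill fit of concentration-response.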
# [19] = measured here: cell count channel max response
# [20] = measured here: lipid channel max response
# ATP-dependent DNA helicase Q1 (Homo sapiens), sequence (P46063 whole entry, looked up): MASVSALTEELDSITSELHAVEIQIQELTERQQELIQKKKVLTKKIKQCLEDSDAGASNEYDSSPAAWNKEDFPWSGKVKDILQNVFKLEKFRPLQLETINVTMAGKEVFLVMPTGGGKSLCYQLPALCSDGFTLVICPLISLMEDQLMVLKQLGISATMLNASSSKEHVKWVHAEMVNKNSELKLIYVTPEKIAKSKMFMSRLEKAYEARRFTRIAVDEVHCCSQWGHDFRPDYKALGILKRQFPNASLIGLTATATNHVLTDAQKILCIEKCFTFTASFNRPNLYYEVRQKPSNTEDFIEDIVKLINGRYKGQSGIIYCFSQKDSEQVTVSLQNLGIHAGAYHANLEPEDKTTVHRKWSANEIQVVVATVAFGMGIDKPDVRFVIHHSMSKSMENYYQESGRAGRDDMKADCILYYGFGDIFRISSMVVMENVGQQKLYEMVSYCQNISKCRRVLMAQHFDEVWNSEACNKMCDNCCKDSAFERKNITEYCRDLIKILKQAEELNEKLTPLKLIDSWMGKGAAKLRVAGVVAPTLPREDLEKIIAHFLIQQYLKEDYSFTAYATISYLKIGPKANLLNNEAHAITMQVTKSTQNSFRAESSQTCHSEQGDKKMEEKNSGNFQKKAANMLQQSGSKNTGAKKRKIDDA
# RecQ-like DNA helicase BLM (Homo sapiens), sequence (P54132 whole entry, looked up): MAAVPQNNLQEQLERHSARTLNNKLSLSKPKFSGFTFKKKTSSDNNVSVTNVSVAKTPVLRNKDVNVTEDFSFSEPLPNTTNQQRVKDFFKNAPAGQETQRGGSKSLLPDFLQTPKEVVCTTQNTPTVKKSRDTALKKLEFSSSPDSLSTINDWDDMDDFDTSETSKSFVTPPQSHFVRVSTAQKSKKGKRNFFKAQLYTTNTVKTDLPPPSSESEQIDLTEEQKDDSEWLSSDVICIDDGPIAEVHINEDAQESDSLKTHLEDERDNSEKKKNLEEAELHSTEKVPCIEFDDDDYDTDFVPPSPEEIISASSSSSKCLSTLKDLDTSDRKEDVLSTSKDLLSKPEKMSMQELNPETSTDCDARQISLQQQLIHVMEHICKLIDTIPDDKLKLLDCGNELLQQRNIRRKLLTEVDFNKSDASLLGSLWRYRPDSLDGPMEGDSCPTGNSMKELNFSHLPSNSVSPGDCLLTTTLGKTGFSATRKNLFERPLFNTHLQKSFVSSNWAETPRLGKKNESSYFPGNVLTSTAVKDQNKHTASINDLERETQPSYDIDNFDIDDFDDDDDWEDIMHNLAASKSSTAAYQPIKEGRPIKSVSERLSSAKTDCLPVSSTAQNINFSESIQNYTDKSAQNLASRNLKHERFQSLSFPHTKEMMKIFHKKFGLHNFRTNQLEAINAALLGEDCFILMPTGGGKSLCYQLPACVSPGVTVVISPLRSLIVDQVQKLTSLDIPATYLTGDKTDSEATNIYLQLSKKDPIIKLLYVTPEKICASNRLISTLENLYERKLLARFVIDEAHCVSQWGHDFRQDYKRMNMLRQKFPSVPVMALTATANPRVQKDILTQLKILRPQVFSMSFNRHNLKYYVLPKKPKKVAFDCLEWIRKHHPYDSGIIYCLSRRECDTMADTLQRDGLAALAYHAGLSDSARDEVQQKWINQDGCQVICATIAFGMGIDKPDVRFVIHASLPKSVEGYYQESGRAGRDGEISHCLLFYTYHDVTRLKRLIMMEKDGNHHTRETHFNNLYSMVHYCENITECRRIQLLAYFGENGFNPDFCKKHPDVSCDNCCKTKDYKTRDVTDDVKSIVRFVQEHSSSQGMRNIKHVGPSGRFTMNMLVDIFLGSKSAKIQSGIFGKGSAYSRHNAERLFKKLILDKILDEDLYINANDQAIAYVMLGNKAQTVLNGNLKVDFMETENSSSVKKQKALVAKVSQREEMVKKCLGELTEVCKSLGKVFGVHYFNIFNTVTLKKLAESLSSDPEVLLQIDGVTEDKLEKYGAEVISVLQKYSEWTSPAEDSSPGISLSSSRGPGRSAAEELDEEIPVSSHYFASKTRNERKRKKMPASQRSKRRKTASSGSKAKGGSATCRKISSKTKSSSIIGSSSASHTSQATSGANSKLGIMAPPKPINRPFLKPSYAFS
# DNA repair nuclease/redox regulator APEX1 (Homo sapiens), sequence (P27695 whole entry, looked up): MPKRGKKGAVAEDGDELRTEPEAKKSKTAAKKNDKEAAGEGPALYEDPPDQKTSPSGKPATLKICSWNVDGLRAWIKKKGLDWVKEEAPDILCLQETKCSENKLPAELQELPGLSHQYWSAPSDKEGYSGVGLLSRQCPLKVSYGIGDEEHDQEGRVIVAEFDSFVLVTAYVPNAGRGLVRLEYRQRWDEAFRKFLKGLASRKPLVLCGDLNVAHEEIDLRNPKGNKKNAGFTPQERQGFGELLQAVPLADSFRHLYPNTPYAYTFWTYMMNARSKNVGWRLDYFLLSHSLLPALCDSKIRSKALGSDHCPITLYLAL
# Ferritin light chain (Equus caballus), sequence (P02791 2-175 limits assumed): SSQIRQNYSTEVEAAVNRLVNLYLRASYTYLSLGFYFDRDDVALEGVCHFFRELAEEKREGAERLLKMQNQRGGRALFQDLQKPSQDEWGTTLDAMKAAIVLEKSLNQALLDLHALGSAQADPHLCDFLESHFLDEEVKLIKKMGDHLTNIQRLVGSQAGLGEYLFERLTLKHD
smiles,measurement,setting,value
Cc1cc(C(C)(C)C)c(O)c(C)c1CC1=NCCN1,"activity change, negative = inhibition",[1]; at 25.7 µM (top of the series),-3.48% (inactive)
same,"activity change, negative = inhibition",[1]; at 57.5 µM (top of the series),-2.77% (inactive) and 10.3% (inactive)
same,max response,[1]; [19],-11.5% and -13.2% and 34.1%
same,max response,[1]; [20],-16% and -15.4% and 53.3%
same,Potency,[2],inactive
same,Potency,[3],inactive
same,Potency,[4],inactive
same,Potency,[5],inactive
same,Potency,[6],12.6 µM (active)
same,Potency,[7],inactive
same,outcome,[8],inactive
same,Potency,[9],inactive
same,Potency,[10],inactive
CCOC(=O)Nc1ccc(NCc2ccc(F)cc2)nc1N,outcome,[11],inactive
same,"activity change, negative = inhibition",[1]; at 57.5 µM (top of the series),0.206% (inactive)
same,max response,[1]; [19],49%
same,max response,[1]; [20],49.4%
same,Potency,[2],inactive
same,Potency,[4],inactive
same,Potency,[12],2.82 µM (active)
same,Potency,[13],2.82 µM (active)
same,Potency,[14],3.55 µM (active)
same,Potency,[15],7.08 µM (active)
same,Potency,[5],11.2 µM (active)
same,Potency,[6],2 µM (active)
same,Potency,[16],2.82 µM (active)
same,Potency,[7],inactive
same,Potency,[17],28.2 µM (active)
same,outcome,[8],inactive
same,Potency,[9],inactive
same,Potency,[10],inactive
CN(C)CCOC(c1ccccc1)c1ccccc1,"activity change, negative = inhibition",[1]; at 25.7 µM (top of the series),-4.2% (inactive)
same,"activity change, negative = inhibition",[1]; at 57.5 µM (top of the series),0.806% (inactive)
same,max response,[1]; [19],-10.1% and 40.8%
same,max response,[1]; [20],-13% and 41%
same,Potency,[2],inactive
same,Potency,[12],3.98 µM (active)
same,Potency,[14],inactive
same,Potency,[15],inactive
same,Potency,[5],3.98 µM (active)
same,Potency,[6],1 µM (active)
same,Potency,[16],inactive
same,Potency,[7],inactive
same,Potency,[17],inactive
same,outcome,[8],inactive
same,Potency,[9],inactive
same,Potency,[10],inactive
CC12CC3CC(C)(C1)CC(N)(C3)C2,"activity change, negative = inhibition",[1]; at 57.5 µM (top of the series),7.67% (inactive) and 1.43% (inactive)
same,max response,[1]; [19],15.3% and 15.6%
same,max response,[1]; [20],26.5% and 20.5%
same,Potency,[2],inactive
same,Potency,[4],inactive
same,Potency,[12],11.2 µM (active)
same,Potency,[13],0.891 µM (active)
same,Potency,[15],inactive
same,Potency,[5],5.62 µM (active)
same,Potency,[6],2.24 µM (active)
same,Potency,[18],inactive
same,Potency,[7],inactive
same,outcome,[8],inactive
same,Potency,[9],inactive
same,Potency,[10],inactive
NC(=O)OCC(COC(N)=O)c1ccccc1,"activity change, negative = inhibition",[1]; at 57.5 µM (top of the series),-4.42% (inactive)
same,max response,[1]; [19],-0.783%
same,max response,[1]; [20],-3.41%
same,Potency,[2],inactive
same,Potency,[4],inactive
same,Potency,[12],inactive
same,Potency,[13],inactive
same,Potency,[14],inactive
same,Potency,[15],inactive
same,Potency,[5],inactive
same,Potency,[6],inactive
same,Potency,[16],inactive
same,Potency,[7],inactive
same,Potency,[17],inactive
same,outcome,[8],inactive
same,Potency,[9],inactive
same,Potency,[10],inactive
CCc1cccc2c3c([nH]c12)C(CC)(CC(=O)O)OCC3 (stereo not given),"activity change, negative = inhibition",[1]; at 57.5 µM (top of the series),2.38% (inactive) and -6.74% (inactive)
same,max response,[1]; [19],1.96% and -60.6%
same,max response,[1]; [20],5.72% and -61.2%
same,Potency,[2],inactive
same,Potency,[3],inactive
same,Potency,[4],inactive
same,Potency,[12],inactive
same,Potency,[13],inactive
same,Potency,[14],inactive
same,Potency,[15],inactive
same,Potency,[5],inactive
same,Potency,[16],inactive
same,Potency,[7],inactive
same,outcome,[8],inactive
same,Potency,[9],inactive
same,Potency,[10],inactive
Fc1ccc([C@@H]2CCNC[C@H]2COc2ccc3c(c2)OCO3)cc1,"activity change, negative = inhibition",[1]; at 57.5 µM (top of the series),-0.973% (inactive)
same,max response,[1]; [19],-19.9%
same,max response,[1]; [20],-18.8%
same,Potency,[2],inactive
same,Potency,[4],inactive
same,Potency,[12],5.62 µM (active)
same,Potency,[13],5.01 µM (active)
same,Potency,[14],7.08 µM (active)
same,Potency,[15],12.6 µM (active)
same,Potency,[5],11.2 µM (active)
same,Potency,[6],3.55 µM (active)
same,Potency,[16],7.08 µM (active)
same,Potency,[7],inactive
same,Potency,[17],inactive
same,Potency,[9],2.93 µM (active)
